Measured values taken from PubChem BioAssay (EPA / NIEHS).
Calls of active or inactive are those of the source. How the source made its calls: active means hit-call score of the fitted dose curve at least 0.9, where 1 is the maximum; inactive means score below 0.9.

Key:
[1] = ATG_GLI_CIS: Attagene CIS-FACTORIAL HepG2 Assay for human Zinc Finger Protein GLI1 (AID 2282945); settings: HepG2, Attagene cis-factorial reporter mRNA, GLI element; actives raise or lower the signal
How it was run: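 HepG2 cells transiently transfected with cis-promoter multiplexed reporter units report endogenous transcription factor activity. After 24 h chemical exposure, reporter mRNA was quantified by RT-PCR, 6-FAM labelling, HpaI digestion and capillary electrophoresis, with bidirectional fitting against DMSO.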

[2] = target: Bile acid receptor (Homo sapiens) (UniProt Q96RI1); assay: ATG_IR1_CIS: Attagene CIS-FACTORIAL HepG2 Assay for human Nuclear Receptor Subfamily 1 Group H Member 4 (NR1H4), IR1 submotif (AID 2282946); settings: IR1 reporter transcription, actives raise or lower the signal
How it was run: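 Transient MRTU transfection, HepG2; 24 h dosing; RNA → RT-PCR → 6-FAM primer extension → HpaI digest → capillary electrophoresis fluorescence. Gain/loss of signal fitted relative to DMSO.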

[3] = ATG_GRE_CIS: Attagene CIS-FACTORIAL HepG2 Assay for human Glucocorticoid Response Elements (GRE) (AID 2282947); settings: HepG2 GRE cis-reporter, Attagene multiplex mRNA; actives raise or lower the signal
How it was run: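 HepG2 cells transiently transfected with multiple cis-promoter reporter units measure endogenous TF activity; 24 h compound exposure. Reporter mRNA quantified by RT-PCR, FAM labelling, HpaI digestion and capillary electrophoresis; bidirectional fit vs DMSO baseline.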

[4] = ATG_ISRE_CIS: Attagene CIS-FACTORIAL HepG2 Assay for human Interferon Regulatory Factor 1 (IRF1) binding to an Interferon-Stimulated Response Element (ISRE) (AID 2282948); settings: HepG2 ISRE cis-reporter (Attagene), mRNA transcription readout; actives raise or lower the signal
How it was run: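 Transfected HepG2 (multiple reporter transcription units, cis elements) dosed 24 h. RNA → oligo(dT) RT → PCR → 6-FAM primer extension → HpaI → CE. DMSO = negative control/baseline.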

[5] = ATG_M_32_CIS: Attagene CIS-FACTORIAL HepG2 Assay for M32 Transcription Factor (Internal Marker) (AID 2282949); settings: HepG2 Attagene cis-factorial M32 reporter, mRNA; actives raise or lower the signal;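 further: background control marker of the multiplexed CIS panel rather than a real target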
How it was run: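 Following 24 h chemical exposure of HepG2 cells transiently expressing cis-promoter reporter constructs, reporter transcript levels were determined by RT-PCR with fluorescent labelling and capillary electrophoresis, then fitted bidirectionally against DMSO.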

[6] = ATG_M_06_CIS: Attagene CIS-FACTORIAL HepG2 Assay for M06 Transcription Factor (Internal Marker) (AID 2282950); settings: HepG2 Attagene CIS-FACTORIAL M06 internal marker reporter; actives raise or lower the signal
How it was run: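 Measured 24 h post-dosing in transiently transfected HepG2 cells, this internal-marker endpoint reports reporter mRNA via RT-PCR with fluorescent primer extension and capillary electrophoresis. DMSO served as negative control and baseline for bidirectional fitting.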

[7] = target: Hypoxia-inducible factor 1-alpha (Homo sapiens) (UniProt Q16665); assay: ATG_HIF1a_CIS: Attagene CIS-FACTORIAL HepG2 Assay for human Hypoxia Inducible Factor 1 (HIF1A) (AID 2282951); settings: HepG2 Attagene cis-factorial HIF1a reporter transcription; actives raise or lower the signal
How it was run: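 RT-PCR/capillary electrophoresis fluorescence readout of reporter transcripts from endogenous-TF-driven cis elements in transfected HepG2 cells, 24 h exposure; activity fitted in both directions against DMSO controls.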

[8] = target: Hepatocyte nuclear factor 6 (Homo sapiens) (UniProt Q9UBC0); assay: ATG_HNF6_CIS: Attagene CIS-FACTORIAL HepG2 Assay for human Hepatocyte Nuclear Factor 6 (HNF6) (AID 2282952); settings: HepG2 Attagene cis-factorial HNF6 reporter transcription; actives raise or lower the signal
How it was run: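 Multiplexed mRNA reporter assay in transfected HepG2; 24 h dosing; RT-PCR plus capillary electrophoresis fluorescence; DMSO-referenced bidirectional curve fitting.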

[9] = target: Heat shock factor protein 1 (Homo sapiens) (UniProt Q00613); assay: ATG_HSE_CIS: Attagene CIS-FACTORIAL HepG2 Assay for human Heat Shock Transcription Factor 1 (HSE) (AID 2282953); settings: HepG2 HSE cis-reporter, Attagene RNA transcription; actives raise or lower the signal
How it was run: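 Reporter mRNA induction in HepG2 is measured 24 h after dosing, using transiently transfected multiplexed cis-regulated reporter units. Signal comes from capillary electrophoresis of labelled RT-PCR products, with DMSO as negative control.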

[10] = ATG_MRE_CIS: Attagene CIS-FACTORIAL HepG2 Assay for human Metal Responsive Element (MRE) (AID 2282954); settings: HepG2 MRE cis-reporter transcription, Attagene multiplex; actives raise or lower the signal
How it was run: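 HepG2 cells transiently transfected with multiple cis-element reporter units measure endogenous MTF1-driven transcription. After 24 h compound exposure, reporter mRNA is quantified by RT-PCR with 6-FAM labelling, HpaI digestion and capillary electrophoresis; bidirectional fits versus DMSO.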

[11] = ATG_PBREM_CIS: Attagene CIS-FACTORIAL HepG2 Assay for human Phenobarbital-responsive Enhancer Module (PBREM) (AID 2282955); settings: HepG2 PBREM cis-reporter, Attagene multiplexed transcription; actives raise or lower the signal
How it was run: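 Reporter mRNA read by RT-PCR, 6-FAM primer extension, HpaI digestion and capillary electrophoresis. Transfected HepG2 cells, 24 h compound exposure. Gain or loss of signal fitted bidirectionally relative to DMSO baseline.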

[12] = target: Paired box protein Pax-6 (Homo sapiens) (UniProt P26367); assay: ATG_Pax6_CIS: Attagene CIS-FACTORIAL HepG2 Assay for human Paired Box 6 (PAX6) (AID 2282956); settings: HepG2 CIS-FACTORIAL PAX6 reporter transcription, RNA readout; actives raise or lower the signal
How it was run: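 Transient MRTU transfection of HepG2 → compound exposure 24 h → TriZol RNA, oligo(dT) RT → PCR, 6-FAM primer extension, HpaI cut → capillary electrophoresis; activity fitted both directions against DMSO.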

[13] = ATG_PXRE_CIS: Attagene CIS-FACTORIAL HepG2 Assay for human Pregnane X Receptor Element (PXRE) (AID 2282957); settings: HepG2 Attagene CIS-FACTORIAL PXRE reporter, mRNA; actives raise or lower the signal
How it was run: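 Cells: HepG2, transiently transfected reporter units under cis promoter control. Exposure: 24 h. Detection: reporter mRNA via RT-PCR/CE fluorescence; bidirectional fitting, DMSO-referenced.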

[14] = ATG_PPRE_CIS: Attagene CIS-FACTORIAL HepG2 Assay for human Peroxisome Proliferator-activated Response Element (PPRE) (AID 2282958); settings: HepG2 PPRE cis-element reporter, Attagene transcription factor profiling; actives raise or lower the signal
How it was run: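 Read-out: fluorescent reporter mRNA fragments resolved by capillary electrophoresis after RT-PCR. HepG2 cells carried transiently transfected PPRE-driven cis reporter constructs and were dosed for 24 h; gain or loss of signal fitted relative to DMSO.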

[15] = ATG_RORE_CIS: Attagene CIS-FACTORIAL HepG2 Assay for human RAR-related Orphan Receptor Element (RORE) (AID 2282959); settings: HepG2 Attagene cis-factorial RORE reporter, mRNA; actives raise or lower the signal
How it was run: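 Readout: fluorescent reporter mRNA by RT-PCR plus capillary electrophoresis, 24 h after dosing transfected HepG2 cells. Endogenous transcription factor activity on a cis promoter element is measured. Gain or loss of signal fitted against DMSO.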

[16] = ATG_Sox_CIS: Attagene CIS-FACTORIAL HepG2 Assay for human SRY-box transcription factor (SOX) (AID 2282960); settings: HepG2 Attagene cis-factorial SOX reporter, mRNA; actives raise or lower the signal
How it was run: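 Read-out: fluorescent RT-PCR products of SOX1-linked reporter transcripts resolved by capillary electrophoresis, fitted bidirectionally against DMSO. Transiently transfected HepG2 cells, 24 h after chemical exposure, endogenous transcription factor activity.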

[17] = target: Transcription factor Sp1 (Homo sapiens) (UniProt P08047); assay: ATG_Sp1_CIS: Attagene CIS-FACTORIAL HepG2 Assay for human Specificity Protein 1 (Sp1) (AID 2282961); settings: HepG2 Sp1 cis-reporter transcription, actives raise or lower the signal
How it was run: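 Read-out: fluorescence of 6-FAM-labeled, HpaI-digested RT-PCR products separated by capillary electrophoresis. HepG2 cells carried transfected cis-element reporter units and were exposed to chemicals for 24 h; gain or loss of signal fitted relative to DMSO.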

[18] = ATG_SREBP_CIS: Attagene CIS-FACTORIAL HepG2 Assay for human Sterol Regulatory Element Binding (SREBP) (AID 2282962); settings: HepG2 Attagene cis-factorial SREBP reporter, mRNA; actives raise or lower the signal
How it was run: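 Transfected HepG2 (cis-regulated reporter library, endogenous TFs) → compound 24 h → total RNA → oligo(dT) RT → reporter-specific PCR → FAM primer extension, HpaI cut → CE fluorescence. Fit bidirectional vs DMSO.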

[19] = target: Signal transducer and activator of transcription 3 (Homo sapiens) (UniProt P40763); assay: ATG_STAT3_CIS: Attagene CIS-FACTORIAL HepG2 Assay for human Signal Transducer and Activator of Transcription 3 (STAT3) (AID 2282963); settings: HepG2, Attagene cis-factorial STAT3 reporter transcription; actives raise or lower the signal
How it was run: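 HepG2 cells transiently transfected with cis-element-driven multiple reporter transcription units; after 24 h chemical exposure, reporter mRNA measured by RT-PCR, 6-FAM primer-extension labelling, HpaI digestion and capillary electrophoresis. Bidirectional fitting versus DMSO baseline.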

[20] = ATG_TA_CIS: Attagene CIS-FACTORIAL HepG2 Assay for human TA Basal Promoter (AID 2282964); settings: HepG2 Attagene CIS-factorial TA basal promoter reporter; actives raise or lower the signal
How it was run: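 Cis-factorial format in HepG2: reporters report endogenous factors, not chimeric Gal4 fusions. After 24 h treatment, reporter transcripts were measured by RT-PCR-capillary electrophoresis fluorescence, analysed bidirectionally versus DMSO.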

Measured: AC50

Sequence of Heat shock factor protein 1 (Homo sapiens) (Q00613 whole entry, looked up): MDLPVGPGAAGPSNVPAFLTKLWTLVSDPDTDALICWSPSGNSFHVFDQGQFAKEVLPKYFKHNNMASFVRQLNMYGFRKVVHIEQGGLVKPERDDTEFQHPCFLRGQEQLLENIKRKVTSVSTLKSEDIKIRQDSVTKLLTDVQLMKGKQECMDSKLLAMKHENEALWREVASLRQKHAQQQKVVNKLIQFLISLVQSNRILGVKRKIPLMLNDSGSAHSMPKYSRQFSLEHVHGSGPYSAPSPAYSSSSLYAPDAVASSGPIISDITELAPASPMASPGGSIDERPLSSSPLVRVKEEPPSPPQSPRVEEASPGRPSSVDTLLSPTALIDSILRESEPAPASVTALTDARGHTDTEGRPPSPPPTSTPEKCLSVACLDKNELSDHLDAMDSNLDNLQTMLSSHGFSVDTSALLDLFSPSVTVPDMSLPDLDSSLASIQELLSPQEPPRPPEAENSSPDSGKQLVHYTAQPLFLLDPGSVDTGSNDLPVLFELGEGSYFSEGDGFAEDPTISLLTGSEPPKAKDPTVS
Sequence of Signal transducer and activator of transcription 3 (Homo sapiens) (P40763 whole entry, looked up): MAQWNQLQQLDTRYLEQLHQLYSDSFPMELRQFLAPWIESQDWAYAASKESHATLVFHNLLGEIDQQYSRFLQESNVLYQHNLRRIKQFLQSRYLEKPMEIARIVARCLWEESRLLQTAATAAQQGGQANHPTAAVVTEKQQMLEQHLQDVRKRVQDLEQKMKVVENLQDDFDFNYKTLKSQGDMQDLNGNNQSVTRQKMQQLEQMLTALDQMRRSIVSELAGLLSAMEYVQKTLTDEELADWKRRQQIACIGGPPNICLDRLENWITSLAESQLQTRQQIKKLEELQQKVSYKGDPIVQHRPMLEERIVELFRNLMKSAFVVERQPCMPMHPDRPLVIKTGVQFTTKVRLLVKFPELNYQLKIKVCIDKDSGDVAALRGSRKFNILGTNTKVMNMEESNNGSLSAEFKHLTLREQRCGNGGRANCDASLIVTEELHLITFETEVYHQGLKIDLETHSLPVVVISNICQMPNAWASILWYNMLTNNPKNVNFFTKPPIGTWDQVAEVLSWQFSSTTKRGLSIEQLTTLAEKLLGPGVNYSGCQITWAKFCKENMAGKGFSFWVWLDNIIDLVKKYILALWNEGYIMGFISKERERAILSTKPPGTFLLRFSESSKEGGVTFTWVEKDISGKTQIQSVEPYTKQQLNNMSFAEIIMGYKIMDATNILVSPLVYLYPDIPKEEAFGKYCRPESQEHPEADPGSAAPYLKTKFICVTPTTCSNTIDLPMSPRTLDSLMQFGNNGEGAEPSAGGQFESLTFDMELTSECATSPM
Sequence of Transcription factor Sp1 (Homo sapiens) (P08047 whole entry, looked up): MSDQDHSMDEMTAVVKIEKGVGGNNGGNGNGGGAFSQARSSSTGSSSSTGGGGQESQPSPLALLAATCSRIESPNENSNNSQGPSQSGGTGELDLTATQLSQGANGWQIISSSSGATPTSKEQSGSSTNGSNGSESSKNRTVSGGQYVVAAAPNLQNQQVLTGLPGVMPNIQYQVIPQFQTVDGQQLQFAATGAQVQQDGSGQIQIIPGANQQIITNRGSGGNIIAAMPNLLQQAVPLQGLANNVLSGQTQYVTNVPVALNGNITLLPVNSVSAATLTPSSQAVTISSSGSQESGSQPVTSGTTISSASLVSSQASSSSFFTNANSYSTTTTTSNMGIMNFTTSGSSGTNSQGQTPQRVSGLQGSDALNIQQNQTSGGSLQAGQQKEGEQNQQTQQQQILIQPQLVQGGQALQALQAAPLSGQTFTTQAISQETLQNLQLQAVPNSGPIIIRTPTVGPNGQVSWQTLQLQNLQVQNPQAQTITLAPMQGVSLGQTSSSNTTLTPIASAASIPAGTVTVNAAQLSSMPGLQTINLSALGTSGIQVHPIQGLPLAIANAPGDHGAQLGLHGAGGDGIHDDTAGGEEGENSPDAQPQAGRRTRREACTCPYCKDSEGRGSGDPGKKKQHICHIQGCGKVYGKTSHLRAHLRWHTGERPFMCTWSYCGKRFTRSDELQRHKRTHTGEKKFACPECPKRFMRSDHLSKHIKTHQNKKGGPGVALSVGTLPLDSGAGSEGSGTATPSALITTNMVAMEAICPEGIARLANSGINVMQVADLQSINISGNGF
Sequence of Paired box protein Pax-6 (Homo sapiens) (P26367 whole entry, looked up): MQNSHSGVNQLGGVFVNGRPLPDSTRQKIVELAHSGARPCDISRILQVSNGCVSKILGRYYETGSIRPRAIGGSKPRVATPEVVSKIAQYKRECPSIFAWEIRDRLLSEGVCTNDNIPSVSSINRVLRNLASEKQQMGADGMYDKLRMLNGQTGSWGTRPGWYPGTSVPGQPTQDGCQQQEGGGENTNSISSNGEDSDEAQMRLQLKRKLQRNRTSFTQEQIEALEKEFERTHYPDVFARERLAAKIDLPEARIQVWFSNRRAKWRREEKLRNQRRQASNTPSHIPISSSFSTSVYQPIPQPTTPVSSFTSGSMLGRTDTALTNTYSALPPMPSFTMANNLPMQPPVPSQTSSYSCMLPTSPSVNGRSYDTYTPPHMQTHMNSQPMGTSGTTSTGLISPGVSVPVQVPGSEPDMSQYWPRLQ
Sequence of Hypoxia-inducible factor 1-alpha (Homo sapiens) (Q16665 whole entry, looked up): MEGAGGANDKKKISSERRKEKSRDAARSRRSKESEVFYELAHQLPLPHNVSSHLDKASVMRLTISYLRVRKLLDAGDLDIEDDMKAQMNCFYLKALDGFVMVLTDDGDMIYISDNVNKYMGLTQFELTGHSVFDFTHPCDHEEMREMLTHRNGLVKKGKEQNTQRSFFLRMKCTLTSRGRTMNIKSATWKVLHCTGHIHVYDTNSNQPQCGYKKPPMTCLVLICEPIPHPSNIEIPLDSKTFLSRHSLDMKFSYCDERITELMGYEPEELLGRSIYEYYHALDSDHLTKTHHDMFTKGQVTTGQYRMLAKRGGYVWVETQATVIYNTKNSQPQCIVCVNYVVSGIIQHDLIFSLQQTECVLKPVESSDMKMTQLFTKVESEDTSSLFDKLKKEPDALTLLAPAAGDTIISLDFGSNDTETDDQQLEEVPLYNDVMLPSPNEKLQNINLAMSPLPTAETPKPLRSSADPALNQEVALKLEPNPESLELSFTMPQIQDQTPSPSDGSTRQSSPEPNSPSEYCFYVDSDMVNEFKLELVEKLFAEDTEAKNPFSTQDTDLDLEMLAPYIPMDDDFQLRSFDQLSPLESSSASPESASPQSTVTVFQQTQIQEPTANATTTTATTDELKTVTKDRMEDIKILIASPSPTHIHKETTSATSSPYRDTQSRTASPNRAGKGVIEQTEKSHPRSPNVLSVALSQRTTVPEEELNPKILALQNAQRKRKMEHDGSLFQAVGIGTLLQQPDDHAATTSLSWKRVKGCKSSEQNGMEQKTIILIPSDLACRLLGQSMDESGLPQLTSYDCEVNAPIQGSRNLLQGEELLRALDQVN
Sequence of Bile acid receptor (Homo sapiens) (Q96RI1 whole entry, looked up): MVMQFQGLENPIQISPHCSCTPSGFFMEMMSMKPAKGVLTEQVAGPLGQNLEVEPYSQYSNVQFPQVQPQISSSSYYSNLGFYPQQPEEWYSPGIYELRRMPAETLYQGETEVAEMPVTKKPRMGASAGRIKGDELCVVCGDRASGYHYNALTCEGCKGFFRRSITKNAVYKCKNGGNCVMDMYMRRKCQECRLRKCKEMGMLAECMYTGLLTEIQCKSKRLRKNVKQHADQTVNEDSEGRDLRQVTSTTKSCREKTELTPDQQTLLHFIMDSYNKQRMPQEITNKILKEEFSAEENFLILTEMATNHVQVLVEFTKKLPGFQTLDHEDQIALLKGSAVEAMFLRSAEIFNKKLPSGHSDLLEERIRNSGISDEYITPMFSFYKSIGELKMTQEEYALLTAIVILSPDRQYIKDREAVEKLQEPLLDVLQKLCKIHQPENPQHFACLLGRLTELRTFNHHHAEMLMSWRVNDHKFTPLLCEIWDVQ
Sequence of Hepatocyte nuclear factor 6 (Homo sapiens) (Q9UBC0 whole entry, looked up): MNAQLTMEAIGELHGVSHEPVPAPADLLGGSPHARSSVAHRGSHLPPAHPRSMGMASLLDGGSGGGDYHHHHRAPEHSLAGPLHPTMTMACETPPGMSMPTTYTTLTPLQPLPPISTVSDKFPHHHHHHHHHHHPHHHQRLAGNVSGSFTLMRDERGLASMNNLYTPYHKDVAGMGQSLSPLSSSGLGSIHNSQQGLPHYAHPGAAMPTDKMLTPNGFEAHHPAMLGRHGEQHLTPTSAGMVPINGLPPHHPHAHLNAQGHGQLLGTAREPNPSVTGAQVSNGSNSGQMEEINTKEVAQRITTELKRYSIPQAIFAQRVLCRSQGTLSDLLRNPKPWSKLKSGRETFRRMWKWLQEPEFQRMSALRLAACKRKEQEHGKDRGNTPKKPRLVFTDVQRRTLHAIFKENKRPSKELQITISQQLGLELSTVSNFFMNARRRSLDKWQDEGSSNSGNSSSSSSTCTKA

C=CC(=O)OCCC(F)(F)C(F)(F)C(F)(F)C(F)(F)F
inactive: [1] | [2] | [3] | [4] | [5] | [6] | [7] | [8] | [9] | [10] | [11] | [12] | [14] | [15] | [16] | [17] | [18] | [19] | [20]
active: [13] 43.8 µM

O=C1c2ccccc2C(=O)c2c(Cl)cccc21
active: [13] 0.997 µM
inactive: [1] | [2] | [3] | [4] | [5] | [6] | [7] | [8] | [9] | [10] | [11] | [12] | [14] | [15] | [16] | [17] | [18] | [19] | [20]

OCC(F)(F)C(F)(F)C(F)(F)CO
inactive: [1] | [2] | [3] | [4] | [5] | [6] | [7] | [8] | [9] | [10] | [11] | [12] | [13] | [14] | [15] | [16] | [17] | [18] | [19] | [20]
